Hits are enriched below; roughly 8.9% of the tested compounds scored in any of these assays.
MCF10A rerep – DNA re-replication induction in MCF 10a cells; actives 2.9% (n = 350,000); AID 624296; MCF 10A DNA re-replication, Hoechst nuclear intensity, 48 h; Potency, µM (series often up to 46.1 µM), actives largely listed as activators; also: nearly all actives have a fitted effect of over 50% in size
DRD3 antagonist – D3 dopamine receptor (human) antagonism | P35462 | AID 652054 | actives 2.5% (n = 360,000) | D3R cells, DiscoveRx beta-arrestin luminescence, antagonist mode; hits give low values | max response, negative = inhibition, %; in the data active = max response below about -50%; inconclusive = no clear call, values can overlap the other calls
Target sequence (P35462 whole entry, looked up): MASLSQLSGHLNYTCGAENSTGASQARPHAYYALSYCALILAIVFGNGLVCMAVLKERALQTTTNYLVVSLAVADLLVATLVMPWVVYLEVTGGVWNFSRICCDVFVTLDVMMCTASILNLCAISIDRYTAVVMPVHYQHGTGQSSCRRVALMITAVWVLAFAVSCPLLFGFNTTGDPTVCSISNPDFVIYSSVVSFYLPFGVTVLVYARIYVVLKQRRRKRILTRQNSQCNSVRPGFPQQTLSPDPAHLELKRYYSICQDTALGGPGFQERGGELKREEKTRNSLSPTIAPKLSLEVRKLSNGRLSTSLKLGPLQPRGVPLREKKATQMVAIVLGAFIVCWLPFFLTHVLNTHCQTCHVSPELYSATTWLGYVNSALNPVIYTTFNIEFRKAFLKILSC
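Cells plated overnight at 1500 cells/well, then exposed to library compounds with dopamine controls for 90 minutes at 37 degrees C. DiscoveRx reagent added for 30–60 minutes at room temperature; luminescence read, quantitative HTS format.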
SW480 rerep – inducers of DNA re-replication in SW480 colon cancer cells | SW480 DNA re-replication, Hoechst DNA content imaging, 48 h | Potency, µM (doses to about 46.1 µM), most hits filed as activators | actives 1.8% (n = 340,000) | AID 624297; also: nearly all actives have a fitted effect of over 55% in size
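Compounds, transferred as 23 nL by pin tool, were incubated with cells for 48 hr; DNA content per nucleus was then quantified by Hoechst staining and fluorescence plate imaging.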
KB-V1 cytotox – KB-V1 MDR subline cytotoxicity; KB-V1 MDR cells viability, CellTiter-Glo, 72 h; actives 3.4% (n = 400,000); Potency, µM (top dose mostly 46.1 µM), hits mostly cytotoxic; AID 1347076; also: nearly all actives have a fitted effect of over 60% in size
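Potencies derive from concentration-effect curves fitted to normalized luminescence (CellTiter-Glo) of KB-V1 cells treated for 72 h at 37 degrees C in phenol-red-free DMEM containing 10% FBS.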
D3 ag – D3 dopamine receptor (human) agonism. D3R DiscoveRx beta-arrestin cells, luminescence, 90 min. actives 0.58% (n = 410,000). max activation, %; in the data active = max activation above about 30%
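Agonist-mode cell screen: cells plated at 1500/well and incubated overnight at 37 °C, then exposed to library compounds for 90 min at 37 °C. Detection reagent was added for 30–60 min at room temperature, and luminescence was read.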
KB-3-1 cytotox – KB-3-1 parental cell cytotoxicity; AID 1347075; KB-3-1 viability, CellTiter-Glo ATP luminescence, 72 h; Potency, µM (top dose mostly 46.1 µM), most hits filed as cytotoxic; actives 1.4% (n = 400,000); also: nearly all actives have a fitted effect of over 60% in size
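Cells are dispensed, compounds pinned in, plates held at 37 °C for 72 h, then CellTiter-Glo is added and luminescence read after 10 minutes. Cell line: parental KB-3-1 in phenol-red-free DMEM, 10% FBS.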
Numbers stand for hits; ! = repeats disagree; [ ] = another dose, or the depositor's remark. Unless noted, calls follow the shape of the dose curve; as a rule, active = well fitted curve in the direction sought with a large enough effect; inconclusive = small, poorly fitted or top-dose-only effect, or another doubt; inactive = no such curve, though single readings can be large; an effect the other way counts as inactive or inconclusive.

`COc1ccc(C(CC(=O)O)NC(=O)c2ccco2)cc1` (stereo not drawn) gave MCF10A rerep inactive[0.0737 µM], DRD3 antagonist inactive, SW480 rerep inactive, KB-V1 cytotox inactive, D3 ag inactive and KB-3-1 cytotox inactive.
Screening CC(=O)NC(CC(C)C)C(=O)NC(Cc1ccccc1)C(=O)CCl (stereo not drawn) returned MCF10A rerep 8.2µM, DRD3 antagonist inconclusive, SW480 rerep inactive, KB-V1 cytotox inactive, D3 ag inactive and KB-3-1 cytotox inactive.
Screening O=C(Cn1c(=O)n(-c2ccccc2)c(=O)c2oc3ccccc3c21)Nc1ccccc1 returned MCF10A rerep inconclusive, DRD3 antagonist inactive, SW480 rerep inactive, KB-V1 cytotox 14.6µM, D3 ag inactive and KB-3-1 cytotox inactive.
Cc1cccc2cc(C#N)c(NCc3ccccc3)nc12 was read as MCF10A rerep 23µM, DRD3 antagonist inactive, SW480 rerep inconclusive, KB-V1 cytotox inactive, D3 ag inactive and KB-3-1 cytotox inactive.
For COc1ccc2nc(SCC(=O)NC3CCCC3)c(C)cc2c1 the results were MCF10A rerep 8.2µM, DRD3 antagonist inactive, SW480 rerep inconclusive, KB-V1 cytotox inconclusive, D3 ag inactive and KB-3-1 cytotox 7.3µM.
Screening COc1cccc(NC(=S)N/N=C2/CCCCc3ccccc32)c1 returned MCF10A rerep inconclusive, DRD3 antagonist -59.5, SW480 rerep inactive, KB-V1 cytotox inactive, D3 ag inactive and KB-3-1 cytotox inconclusive.
Screening Cc1ccccc1C(=O)n1nc(-c2ccco2)nc1NCc1ccc(Cl)cc1 returned KB-V1 cytotox inactive, D3 ag inactive and KB-3-1 cytotox inactive.
COc1ccc(C(=O)NNC(=S)NC(=O)/C=C/c2cccs2)cc1 was read as MCF10A rerep inactive, DRD3 antagonist inactive, SW480 rerep inconclusive, KB-V1 cytotox inconclusive, D3 ag inactive and KB-3-1 cytotox inconclusive.
Screening Clc1ccc(Nc2c3c(nc4ncnn24)CCC3)cc1 returned MCF10A rerep inactive, DRD3 antagonist inactive, SW480 rerep inactive, KB-V1 cytotox 7.31µM, D3 ag inactive and KB-3-1 cytotox inactive.
For Cc1ccccc1-n1c(SCC(=O)NC2CC2)nc2ccccc2c1=O the results were DRD3 antagonist inactive, KB-V1 cytotox inactive, D3 ag inactive and KB-3-1 cytotox inactive.
For O=C(Nc1ccccc1-c1ccccc1)c1ccccc1Br the results were MCF10A rerep inactive, DRD3 antagonist inactive, SW480 rerep inactive, KB-V1 cytotox inconclusive, D3 ag inactive and KB-3-1 cytotox inactive.
`CCc1cccc(NC(=O)CCn2nc(C)cc2C)c1` gave KB-V1 cytotox inactive, D3 ag inactive and KB-3-1 cytotox inactive.
For CCOc1ccc(NC(=O)Cn2nc3c(cc2=O)CC(C)CC3)cc1 (stereo not drawn) the results were D3 ag inactive.
For COc1ccc(N2C(S)=C(C#N)C(=O)NC2c2ccc(OC)c(OC)c2)cc1 (stereo not drawn) the results were MCF10A rerep inactive, DRD3 antagonist inactive, SW480 rerep inactive, KB-V1 cytotox inactive, D3 ag inactive and KB-3-1 cytotox inactive.
`CCOc1ccc(C(=O)N/N=C/c2ccccc2[N+](=O)[O-])cc1` gave MCF10A rerep inactive, DRD3 antagonist inactive, SW480 rerep inactive, KB-V1 cytotox inconclusive, D3 ag inactive and KB-3-1 cytotox inactive.
Screening O=S1(=O)C=C[C@@H](CO)N1Cc1ccc(Br)cc1 returned DRD3 antagonist inactive, KB-V1 cytotox inactive, D3 ag inactive and KB-3-1 cytotox inactive.
`Cc1nnc(SCC(=O)c2cc(C)n(-c3c(C)n(C)n(-c4ccccc4)c3=O)c2C)s1` gave MCF10A rerep inactive, DRD3 antagonist inactive, SW480 rerep inactive, KB-V1 cytotox inactive, D3 ag inactive and KB-3-1 cytotox inactive.
CCOc1ccc2[nH]c(=O)c(CN(Cc3cccs3)Cc3nnnn3C(C)(C)CC)cc2c1 was read as MCF10A rerep inactive, DRD3 antagonist inactive, SW480 rerep inactive, KB-V1 cytotox 18µM, D3 ag 31 and KB-3-1 cytotox inactive.
Screening O=C(CCN(CCO)Cc1ccccc1)Nc1ccc(Br)cc1 returned MCF10A rerep inactive, DRD3 antagonist inconclusive, SW480 rerep inactive, KB-V1 cytotox 15µM, D3 ag inactive and KB-3-1 cytotox inactive.
`NC(=O)c1ccc[n+]([C@@H]2O[C@H](COP(=O)([O-])OP(=O)(O)OC[C@H]3O[C@@H](n4cnc5c(N)ncnc54)[C@H](O)[C@@H]3O)[C@@H](O)[C@H]2O)c1` gave D3 ag inactive.
Screening Cc1ccc(-c2csc(/C=C3/SC(C)C(=O)N3CC(=O)Nc3ccccc3F)n2)cc1 (stereo not drawn) returned MCF10A rerep 21µM, DRD3 antagonist inactive, SW480 rerep inconclusive, KB-V1 cytotox inactive, D3 ag inactive and KB-3-1 cytotox inactive.
CCc1ccc(CNc2ncnc3onc(-c4ccc(Cl)cc4)c23)cc1 was read as KB-V1 cytotox inactive, D3 ag inactive and KB-3-1 cytotox inactive.
Cc1ccc(NS(=O)(=O)c2ccc3c(c2)CCCN3C(=O)C2CCC2)c(C)c1 was read as KB-V1 cytotox inactive, D3 ag inactive and KB-3-1 cytotox inactive.
CCNC(=S)NNC(=O)c1cc(-c2ccccc2C)nc2ccccc12 was read as MCF10A rerep inactive, DRD3 antagonist inactive, SW480 rerep inactive, KB-V1 cytotox 16µM, D3 ag inactive and KB-3-1 cytotox inactive.
Screening C/C(=N\NC(=O)c1cccc(Cl)c1)c1cccc(NC(=O)c2ccco2)c1 returned MCF10A rerep inactive, DRD3 antagonist inactive, SW480 rerep inactive, KB-V1 cytotox inactive, D3 ag inactive and KB-3-1 cytotox inactive.
CCCCCCCCCCCCCCCC[N+](C)(C)Cc1ccc(F)cc1 was read as MCF10A rerep 15µM, DRD3 antagonist inactive, SW480 rerep inconclusive, KB-V1 cytotox inactive, D3 ag inactive and KB-3-1 cytotox inconclusive.
Screening CCOc1ccccc1CNS(=O)(=O)c1ccc2[nH]c(=O)ccc2c1 returned KB-V1 cytotox inconclusive, D3 ag inactive and KB-3-1 cytotox inactive.

Screening results from PubChem.
